Data on 7 molecules can be found in PubChem BioAssay (EPA / NIEHS).

Values joined by “and” are separate entries in the source; they are usually repeats but may differ in a detail not shown here. Equal values may be shown once. Results filed as inconclusive are left out. More than one record can exist for a structure, and the calls need not agree. Active and inactive are the calls of the source. How the source made its calls, unless noted: active means hit-call score of the fitted dose curve at least 0.9, where 1 is the maximum; inactive means score below 0.9.

For orientation: AC50 means the concentration at which the activity in the assay is half-maximal.

Test [1] can be described thus: CCTE_Harrill_HTTr_Viability_MCF7: CCTE's 6-hour Cell Viability Assessment for the High-Throughput Transcriptomics (HTTr) Platform, in MCF-7 cells cultured in DMEM + 10% fetal bovine serum, Harrill Lab (AID 2284010). Summed up:
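Viability measured through PI dye exclusion by high-content imaging at 6 h post-dosing.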

The nature of test [2]: CCTE_Harrill_HTTr_Apoptosis_MCF7: CCTE's 6-hour Apoptosis Assessment for the High-Throughput Transcriptomics (HTTr) Platform, in MCF-7 cells cultured in DMEM + 10% fetal bovine serum, Harrill Lab (AID 2284011). Summed up: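 MCF-7 (DMEM + 10% FBS), 384-well; 8-pt dilution series, 6 h chemical exposure; caspase-3/7 activation via CellEvent Caspase 3/7 Green, HCI; bidirectional fit vs DMSO.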

A short description of test [3]: BSK_BT_PBMCCytotoxicity: PBMC Cytotoxicity Assessment in the BioMAP Diversity Plus: BT Assay (AID 2284225).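 Further: PBMC viability measured by Alamar Blue dye reduction fluorescence.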 Particulars: primary human B cells with PBMC. Summed up:
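75,000 cells/well; cpd 1 h → SEB + TSST-1 (20 ng/mL final each) → 90 h → Alamar Blue 6 h → fluor. 546/580 nm. DMSO = neg. control/baseline.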

Read-out in test [4]: Secreted IgG (sIgG), gene 3500
As to the kind of experiment: BSK_BT_sIgG: BioMAP Diversity Plus: BT Assay for Secreted IgG (sIgG) Biomarker Activity (AID 2284226). Particulars: primary human B cells with PBMC. Summed up: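 Secreted IgG from a human primary B cell–PBMC co-culture was measured by ELISA 24 hours after dosing, with DMSO defining baseline activity.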

The nature of test [5]: BSK_BT_Bcell_Proliferation: Viability Assessment in the BioMAP Diversity Plus: BT Assay for B cell Proliferation (AID 2284227). The conditions noted are these: primary human B cells with PBMC. Summed up:
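Human B cell/PBMC co-culture; test chemical added; 72 h; TCA fix (10%), 0.1% SRB stain, A560 for total protein as a proliferation read-out; positive-direction fit vs DMSO baseline.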

Read-out in test [6]: Interleukin 6 (IL6), IL6 (gene 3569)
As to the kind of experiment: BSK_BT_xIL6: BioMAP Diversity Plus: BT Assay for Interleukin 6 (IL6) Biomarker Activity (AID 2284228). Particulars: primary human B cells with PBMC. Summed up: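 B cells and peripheral blood mononuclear cells (human primary co-culture) were dosed with chemical, and after 24 h IL-6 released into the medium was measured by Luminex xMAP. Responses were analysed as gain of signal over DMSO control.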

Read-out in test [7]: Interleukin 17A (IL17A), IL17A (gene 3605)
As to the kind of experiment: BSK_BT_xIL17A: BioMAP Diversity Plus: BT Assay for Interleukin 17A (IL17A) Biomarker Activity (AID 2284229). Particulars: primary human B cells with PBMC. Summed up:
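Secreted IL-17A was the measured endpoint, read by Luminex xMAP multiplex in supernatants of a human B cell/PBMC co-culture harvested 24 h after chemical dosing. Signal increase relative to DMSO defined activity.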

Read-out in test [8]: Tumor necrosis factor (Homo sapiens) (UniProt P01375)
As to the kind of experiment: BSK_BT_xTNFa: BioMAP Diversity Plus: BT Assay for Tumor necrosis factor alpha (TNF-alpha) Biomarker Activity (AID 2284230). Particulars: primary human B cells with PBMC. Summed up:
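Read-out: Luminex xMAP quantitation of secreted TNF-alpha from a B cell/PBMC co-culture 24 h after compound addition. Signal analysed relative to DMSO vehicle, positive fitting direction.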

Read-out in test [9]: Vascular cell adhesion molecule 1 (VCAM1), VCAM1 (gene 7412)
As to the kind of experiment: BSK_MyoF_VCAM1: BioMAP Diversity Plus: MyoF Assay for Vascular cell adhesion molecule 1 (VCAM1) Biomarker Activity (AID 2284231). The conditions noted are these: primary human lung fibroblasts. Summed up: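 ELISA read-out of VCAM-1 on human lung fibroblasts 24 h after chemical treatment, with positive-direction curve fitting relative to DMSO controls. Parallel cultures were stained with sulforhodamine B for total protein to flag overt cytotoxicity.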

Read-out in test [10]: Collagen III, COL3A1 (gene 1281)
As to the kind of experiment: BSK_MyoF_CollagenIII: BioMAP Diversity Plus: MyoF Assay for Collagen III Biomarker Activity (AID 2284239). The conditions noted are these: primary human lung fibroblasts. Summed up: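 ELISA read-out of collagen III from human lung fibroblasts after 24 h of chemical treatment. The DMSO control served as negative control and baseline, with values fitted in the positive direction.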

Read-out in test [11]: Interleukin 17F (IL17F), IL17F (gene 112744)
As to the kind of experiment: BSK_BT_xIL17F: BioMAP Diversity Plus: BT Assay for Interleukin 17F (IL17F) Biomarker Activity (AID 2284243). Particulars: primary human B cells with PBMC. Summed up: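 Compound was added to co-cultures of human B cells and PBMC. After 24 hours, IL-17F released into the medium was measured with LumineX xMAP technology. Responses were then fitted upward relative to DMSO.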

Read-out in test [12]: Actin alpha 1 (ACTA1), ACTA1 (gene 58)
As to the kind of experiment: BSK_MyoF_ACTA1: BioMAP Diversity Plus: MyoF Assay for Actin alpha 1 (ACTA1) Biomarker Activity (AID 2284244). Particulars: primary human lung fibroblasts. Summed up: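 Measured by ELISA: alpha-smooth muscle actin in human primary lung fibroblasts 24 h after dosing, with DMSO as baseline and upward signal change as the fitted direction.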

Read-out in test [13]: Interleukin 2 (IL2), IL2 (gene 3558)
As to the kind of experiment: BSK_BT_xIL2: BioMAP Diversity Plus: BT Assay for Interleukin 2 (IL2) Biomarker Activity (AID 2284245). The conditions noted are these: primary human B cells with PBMC. Summed up:
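Secreted interleukin-2 from human B cell/PBMC co-cultures, measured 24 h post-dosing by Luminex multiplex immunoassay. Upward-direction curve fitting against DMSO baseline.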

Read-out in test [14]: Basic fibroblast growth factor (bFGF), FGF2 (gene 2247)
As to the kind of experiment: BSK_MyoF_bFGF: BioMAP Diversity Plus: MyoF Assay for Basic fibroblast growth factor (bFGF) Biomarker Activity (AID 2284246). The conditions noted are these: primary human lung fibroblasts. Summed up:
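In this multiplexed cell system, lung fibroblasts (human primary) receive test chemical for 24 h before ELISA detection of bFGF; DMSO defines baseline and the analysis direction is positive.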

Read-out in test [15]: Collagen IV, COL4A1 (gene 1282)
As to the kind of experiment: BSK_MyoF_CollagenIV: BioMAP Diversity Plus: MyoF Assay for Collagen IV Biomarker Activity (AID 2284247). The conditions noted are these: primary human lung fibroblasts. Summed up: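 Activity is scored as a signal increase over DMSO in an ELISA for Collagen IV, measured on human lung fibroblasts at 24 h after chemical treatment. Cytotoxicity is checked in parallel cultures by sulforhodamine B total-protein staining.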

Read-out in test [16]: Plasminogen activator inhibitor-1 (PAI1), SERPINE1 (gene 5054)
As to the kind of experiment: BSK_MyoF_PAI1: BioMAP Diversity Plus: MyoF Assay for Plasminogen activator inhibitor-1 (PAI1) Biomarker Activity (AID 2284256).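 On outcome: PAI-1 protein level measured by ELISA in fibroblast cultures; PAI-1 read 24 h after compound addition.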 The conditions noted are these: primary human lung fibroblasts. Summed up: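 Primary human lung fibroblasts are dosed and incubated 24 h. PAI-1 is then measured by ELISA, while parallel cultures undergo SRB staining for overt cytotoxicity. Increases over DMSO define activity.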

Read-out in test [17]: Interleukin-8 (IL8), CXCL8 (gene 3576)
As to the kind of experiment: BSK_MyoF_IL8: BioMAP Diversity Plus: MyoF Assay for Interleukin-8 (IL8) Biomarker Activity (AID 2284261). The conditions noted are these: primary human lung fibroblasts. Summed up: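 IL-8 levels were measured by ELISA in human lung fibroblasts harvested 24 h after compound addition. Responses were analysed as gain of signal over the DMSO baseline.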

Read-out in test [18]: Decorin, DCN (gene 1634)
As to the kind of experiment: BSK_MyoF_Decorin: BioMAP Diversity Plus: MyoF Assay for Decorin Biomarker Activity (AID 2284265). Particulars: primary human lung fibroblasts. Summed up:
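Compound is added to lung fibroblast cultures; cells incubate 24 h; decorin is then measured by ELISA; the response is analysed upward against DMSO controls.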

Test [19] can be described thus: BSK_MyoF_SRB: Viability Assessment in the BioMAP Diversity Plus: MyoF Assay (AID 2284267).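 Further: total protein by SRB absorbance in parallel cultures as cytotoxicity measure.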 Particulars: primary human lung fibroblasts. Summed up:
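Cytotoxicity in primary human lung fibroblasts is gauged by SRB total-protein staining 24 h after dosing, with DMSO as the negative control.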

Test [20] deals with Bile acid receptor (Homo sapiens) (UniProt Q96RI1). As to the kind of experiment: ATG_FXR_TRANS: Attagene TRANS-FACTORIAL HepG2 Assay for Farnesoid X Receptor (FXR) (AID 2282979; active means hit-call score of the fitted dose curve at least 0.9, where 1 is the maximum;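 further: hits raise reporter mRNA above DMSO so AC50 marks FXR activation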). The conditions noted are these: HepG2 Attagene TRANS FXR-GAL4 reporter transcription. Summed up: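 Transient transfection of HepG2 with multiplexed GAL4-UAS reporter units; exogenous FXR-GAL4 chimera. Dose 24 h → TriZol RNA → oligo(dT) RT → PCR, 6-FAM primer extension, HpaI cut → CE. Gain vs DMSO.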
Bile acid receptor (Homo sapiens), sequence (Q96RI1 whole entry, looked up, the tested form may be a part): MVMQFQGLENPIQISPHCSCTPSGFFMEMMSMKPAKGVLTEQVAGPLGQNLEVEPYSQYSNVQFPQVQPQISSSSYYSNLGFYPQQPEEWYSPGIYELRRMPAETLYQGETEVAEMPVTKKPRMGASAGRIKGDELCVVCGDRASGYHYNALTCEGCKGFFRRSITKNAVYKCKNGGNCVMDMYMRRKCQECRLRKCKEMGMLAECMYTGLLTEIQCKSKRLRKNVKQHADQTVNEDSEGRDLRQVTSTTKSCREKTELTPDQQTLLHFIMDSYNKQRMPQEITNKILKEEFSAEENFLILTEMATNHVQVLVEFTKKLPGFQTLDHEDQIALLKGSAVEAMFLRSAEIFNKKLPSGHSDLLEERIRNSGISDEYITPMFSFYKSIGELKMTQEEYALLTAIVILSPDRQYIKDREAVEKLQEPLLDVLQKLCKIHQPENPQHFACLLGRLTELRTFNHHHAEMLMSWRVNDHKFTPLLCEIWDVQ

Tumor necrosis factor (Homo sapiens), sequence (P01375 whole entry, looked up): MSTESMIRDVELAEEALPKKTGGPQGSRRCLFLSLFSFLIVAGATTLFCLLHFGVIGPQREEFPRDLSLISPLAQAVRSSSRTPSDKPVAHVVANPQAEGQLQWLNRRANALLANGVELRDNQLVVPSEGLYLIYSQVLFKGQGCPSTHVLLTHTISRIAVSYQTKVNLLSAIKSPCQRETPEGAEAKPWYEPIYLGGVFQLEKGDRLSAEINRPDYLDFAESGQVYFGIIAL

For `O=C(O)CCCc1ccc(N(CCCl)CCCl)cc1`, the result in test [1], in test [2], in test [3], in test [7], in test [10] and in [12] was inactive. The result in test [13], in [14], in test [15], in test [16], in test [17] and in test [18] was inactive. Also, the result in test [19] was inactive. The AC50 is 3.48 µM (active) and 5.7 µM (active) in [4]; 12.7 µM (active) and 13 µM (active) in test [5]; 14.8 µM (active) and 20 µM (active) in [6]; 15 µM (active) in [7]; 23.6 µM (active) and 20 µM (active) in test [8]; 24.4 µM (active) and 30.1 µM (active) in test [9]. Besides, the AC50 in [10] was 20 µM (active); in test [11], 20 µM (active) and 15.2 µM (active); in test [13], 35.5 µM (active); in test [16], 0.016 µM (active).
Take `O=C1C(Cl)=C(Cl)C(=O)C(Cl)=C1Cl`: the call in test [20], in [1], in test [2] and in test [18] was inactive. Also, the AC50 is 26.4 µM (active) in test [3]; 32.6 µM (active) in test [4]; 26 µM (active) in [5]; 30.3 µM (active) in [6]; 20 µM (active) in [7]; 20 µM (active) in [8]. In addition, the AC50 is 20.5 µM (active) in [9]; 14.4 µM (active) in test [10]; 28.8 µM (active) in [11]; 23.8 µM (active) in [12]; 29.3 µM (active) in test [13]; 30.9 µM (active) in test [14]. Moreover, the AC50 in [15] was 25 µM (active); in test [16], 29.9 µM (active); in test [17], 32 µM (active); in test [19] it was 29.6 µM (active).
In the case of `CN1C(=O)CCS(=O)(=O)C1c1ccc(Cl)cc1` (stereo not drawn), the result in [1] and in test [2] was inactive.
Regarding `CC(C)(C)C(O)C(Oc1ccc(-c2ccccc2)cc1)n1cncn1` (stereo not drawn), the result in [20], in test [1], in test [2], in test [3], in [6] and in test [7] was inactive. Besides, the result in [8], in test [11], in test [16] and in [17] was inactive. Moreover, the AC50 in [4] was 17.9 µM (active); in test [5], 29.8 µM (active); in [9], 30 µM (active); in test [10], 30.5 µM (active); in test [12] it was 34.5 µM (active); in test [13] it was 20 µM (active). The half-maximal activity concentration (AC50) in test [14] is 33.6 µM (active); in test [15] it was 20 µM (active); in test [18], 36.5 µM (active); in test [19], 32 µM (active).
Regarding `O=[N+]([O-])O`, the outcome in [1] and in test [2] was inactive.
Turning to `CC(C)COP(=O)(OCC(C)C)OCC(C)C`, the molecule was called inactive in test [20], in [3], in test [4], in test [5], in [6] and in test [7]. The result in test [8], in test [9], in [10], in [11], in test [12] and in test [13] was inactive. Moreover, the result in test [14], in test [15], in test [16], in [17], in [18] and in test [19] was inactive.
Take `c1ccc(Nc2ccc3ccccc3c2)cc1`: the result in test [20], in test [3], in test [15], in test [17] and in [18] was inactive. The AC50 was 31.5 µM (active) in test [4]; 27.2 µM (active) in test [5]; 29.9 µM (active) in test [6]; 20 µM (active) in test [7]; 20 µM (active) in [8]; 31.2 µM (active) in [9]. Besides, the concentration at half-maximal activity (AC50) was 20 µM (active) in test [10]; 30.8 µM (active) in test [11]; 29 µM (active) in test [12]; 20 µM (active) in test [13]; 31 µM (active) in [14]; 31.6 µM (active) in test [16]. Besides, the AC50 in test [19] is 35.5 µM (active).
